From PubChem
The entries come from a sample that favours hits as a whole.
Pf Dd2 growth: Plasmodium falciparum Dd2 growth inhibition. P. falciparum Dd2 growth, SYBR Green, 72 h. Potency, µM (titrated, usually from 28.9 µM), for inactives: at the top dose activity, negative = inhibition, most hits filed as inhibitors. actives 4.3% (n = 120,000). AID 1347417; active = well fitted inhibition curve with a large enough effect;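 also: plate controls were DMSO vehicle for no effect and reference drug for full effect; nearly all actives have a fitted effect of over 65% in size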
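Infected erythrocytes (Dd2, 0.3% parasitemia, 2.5% hematocrit final) are added to compound in RPMI-1640/Albumax II medium, grown 72 h at 37C in low oxygen, then lysed with saponin/Triton-X containing SYBR Green and read by fluorescence.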
An asterisk follows results filed as active; i = inactive; [ ] = another dose, or the depositor's remark. Potency is read from the fitted curve at half-maximal effect.

SMILES	Pf Dd2 growth
Cc1oc2c(c1C(=O)N1CCN(c3ccccc3)CC1)CN(Cc1ccccc1)CC2	5µM*
Cc1ncc(C(=O)N2CCCC(c3cccc(C(=O)O)c3)C2)c(=O)[nH]1 (stereo not given)	-8%
CC(=O)N1CCc2cc(Br)cc(S(=O)(=O)N3CCC(C(=O)Nc4ccc(C(C)C)cc4)CC3)c21	10µM*
COCCOc1ccc(-c2noc([C@@H]3CCCN3Cc3c[nH]c4ccccc34)n2)cn1	i
CCc1noc(-c2cccn3c(CNC(=O)c4ccc(C)c(F)c4)nnc23)n1	-2%
Cc1ccc(NC(=O)N2CCC(Oc3ncccc3C(=O)N3CCOCC3)C2)c(C)c1 (stereo not given)	6%
Cc1ccccc1Nc1nc(-c2cccc(Cl)c2)c2c(n1)-c1ccccc1OC2	-5%
COc1ccc(N2CCN(C(=O)c3noc4c3CCCCC4)CC2)cc1	49%
Cc1c(F)cccc1NC(=O)N1CCC(n2cnnc2C2CC2)C1 (stereo not given)	-22%
COc1cccc(-c2nc(N3CCOCC3)cc3c2CN(CC(F)(F)F)C3=O)c1OC	-1%[44.1 µM]
Cn1ncc2c(C(=O)NC3CC3)cc(-c3cccc(C(F)(F)F)c3)nc21	-22%
Cc1ncsc1C(=O)N1CCC2(CC1)OC(=O)N(Cc1cccnc1)C2(C)c1ccccc1 (stereo not given)	i
Cc1ccn(CCCNc2cc(C(C)C)ncn2)n1	-1%
COc1cccc(OC)c1-c1c(-c2ccccc2)ncn1CCCSC	10µM*
O=C(c1ccco1)N1CCN(C(=O)C2NCCc3[nH]cnc32)CC1 (stereo not given)	21%
CCNC(=O)C1C(c2ccc(NC(=O)c3cccc(Cl)c3)cc2)OC(=O)N1Cc1ccc(C)cc1 (stereo not given)	i
Cn1cnnc1CC1CCCN(S(=O)(=O)c2ccc3c(c2)C(C)(C)C(=O)N3)C1 (stereo not given)	2%
COc1cc(-c2nc(-c3ccccc3)c(-c3ccc(Br)cc3)[nH]2)cc(OC)c1O	1.4µM*
CCC(O)C1CCN(Cc2cnc(S(=O)(=O)CC)n2CCc2ccccc2)CC1 (stereo not given)	i
N#CCn1nc2n(c1=O)CCN(C(=O)Cc1ccsc1)CC2	-3%
CCOC(=O)c1c(NC(=O)C2c3ccccc3Oc3ccccc32)sc2c1CCC(CC)C2 (stereo not given)	-3%
O=[S+]([O-])(c1cccs1)N1CCc2nc(C3CC3)nc(-c3ccc(Cl)cc3)c2CC1	4µM*
COc1ccc(NC(=O)CSc2cc(-c3ccccc3)nc(C)n2)cc1	20%
CCC(=O)N1CCc2cc(Br)cc(S(=O)(=O)CCC(=O)Nc3ccc(Cl)cc3)c21	5µM*
O=C(Cn1nc2n(c1=O)CCCCC2)NCc1ccc(F)cc1	27%
SMILES	Pf Dd2 growth
COCC(=O)N1CCCC(c2nc(C3CCOCC3)no2)C1 (stereo not given)	-3%
Cc1c2cnn(-c3ccccc3)c(=O)c2c(C)n1CC(=O)N1CCN(c2cccc(Cl)c2)CC1	25%
Cn1cc(CN2CCN3C(=O)N(C4CCCCC4)C[C@H]3C2)cn1	i
COc1ccc(CNC(=O)Cn2c(C)cc3nc4n(c(=O)c32)CCCCC4)cc1	i
Cc1nnc2n1CCC(NC(=O)Cc1c[nH]c3ccccc13)CC2 (stereo not given)	33%
O=C1N[C@H](CC(=O)N2CCn3c(nnc3C(F)(F)F)C2)C(=O)Nc2ccccc21	1%
CNC(=O)[C@@H]1CN(S(=O)(=O)c2c(C)noc2C)C[C@H]1C1CCN(C)CC1	33%
Cc1cccc(C)c1-c1nc(C(=O)NCc2ccc3c(c2)OCO3)n2ccccc12	-9%
CCCCc1ccc(-n2cc(CN3CCN(C(C)=O)CC(O)C3)cn2)cc1 (stereo not given)	7%
Cc1ccccc1-n1cc(CN(C)Cc2nc(-c3ccc(C(F)(F)F)cc3)no2)cn1	0%
CCCCSc1nc(-c2cccc(OC)c2)nc2c1Cc1c(CO)cnc(C)c1O2	-14%
NC(=O)[C@@H]1CCCN1CC[C@H]1CN(C(=O)NC2CCCCC2)CC[C@H]1CC(=O)O	29%[44.1 µM]
C#CCNC(=O)C1=NOC2CN(C(=O)C3CC3)CC12 (stereo not given)	12%[44.1 µM]
O=C(CN1CCSc2ccccc21)N1CCN(c2cccc(Cl)c2)CC1	33%
CC(C)CN1CC[C@H]2COC(=O)N2c2cc(F)ccc2C1	i
Cc1cccc(C)c1NC(=O)c1ccc2c(c1)nnn2C1CCCC1	10%
O=C(NCC1CC1)c1c(OCC2CC2)cc(=O)n2c1CCCCC2	46%
CC(C)=CCn1c(-c2ccccc2Cl)cn2cc(C(=O)NCCCO)nc2c1=O	7.9µM*
C[C@@]12CC[C@H]3O[C@H](COc4ccccc4)OC[C@@]3(C)C1CC[C@@H](O)C2CC(=O)N1CCCC1 (stereo not given in full)	-4%
COc1ccc(-c2cc(C[C@H]3CNCC[C@H]3CC(=O)N3CCN(c4ccccc4)CC3)no2)cc1	-7%
Cc1cccc(-c2noc([C@@H]3Cc4nc[nH]c4CN3C(=O)C3CCCCC3)n2)c1	-12%[44.1 µM]
COc1ccc(OC)c(NC(=O)CC2CCCCN(C)C2=O)c1 (stereo not given)	-1%
COc1ccccc1-c1cc(-c2ccccc2)nc2c(C)noc12	i
CCNc1ccc(-c2nc(-c3ccccn3)no2)cc1[N+](=O)[O-]	-14%
CC1CCN(C(=O)Cn2cc(SCC(=O)NCc3ccccc3)c3ccccc32)CC1	-12%
SMILES	Pf Dd2 growth
Cc1c(Cl)cccc1NC(=O)Cn1c(=O)n(Cc2nc(-c3ccccc3)no2)c(=O)c2cc3c(cc21)OCO3	-12%
CCCN1CCN(C(=O)Cn2c(-c3cccs3)cc3cc(F)ccc32)CC1	-18%
Cc1cn2nnc(C(=O)NCc3ccc4c(c3)OCO4)c2c(=O)[nH]1	6.3µM*
CCn1cc(CN2CCCN(S(=O)(=O)c3ccccc3)CCC(=O)NCC2)c(C)n1	-18%
COc1cccc(CN2CCCC3(C2)NC(=O)c2ccccc2O3)c1 (stereo not given)	16µM*
O=C(c1ccc(Cl)cc1Cl)N1CCN(c2cc(-c3ccccc3)[nH]n2)CC1	-13%
Cc1cccc(N(C)C(=O)Cn2nc3n(c2=O)CCCC3)c1	19%
CC1=C[C@@H](CN(C)CCO)[C@H](C(C)C)C[C@H]1Cc1nnc(-c2ccc(C)cc2)o1	10µM*
CCN(CC)CCNC(=O)c1cc(-c2ccc(Br)s2)nc2ccccc12	11µM*
COCc1nnc(NC(=O)Cn2nc3c(cc2=O)CCCCC3)s1	-17%
CCN(C)c1ccnc(N2CC[C@@H]3C[C@H](N4CCOCC4)CC[C@@]3(COC)C2)n1	8.9µM*
Cc1ccc(OCc2nc(C3CCN(C(=O)c4ccncc4)CC3)no2)cc1	i
COc1ccc(C)cc1NC(=O)c1ccc2c(c1)N(Cc1cccc(Cl)c1)C(=O)c1ccccc1S2=O (stereo not given)	7.9µM*
C=CCn1c(-c2cccs2)cn2cc(C(=O)NC(CC)CO)nc2c1=O (stereo not given)	1%
CCOc1cccc(CNc2ncncc2-c2nc(-c3ccccc3)no2)c1	-11%
